Measurements taken from PubChem BioAssay AID2685 (National Center for Advancing Translational Sciences (NCATS), 2010).
Screen size: about 320,000 compounds; about 2,100 (0.66%) were called active. Another 53% or so got no clear call; they are omitted. The call rests on the fitted dose curve; in most records, active means well fitted inhibition curve with a large enough effect in the signal ratio, with a control signal flat (not every such curve was filed as active); inconclusive means small, poorly fitted or top-dose-only effect, or effect the other way, or a change in a side signal; inactive means flat fitted curve, though single readings scatter; the % refers to the signal ratio. Shown is part of a subset that was picked to be rich in actives.

Assay: qHTS Assay for Lipid Storage Modulators in Drosophila S3 Cells;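 on cell number change: cells counted by Cell Tracker Red CMTPX staining in the red channel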; on lipid storage change, negative = inhibition: on the % scale 0 is the no-effect control and ±100 the full control effect
Settings: BODIPY lipid droplet fluorescence, 18-24 h, cells fed with added oleic acid; cell number change: measured here: cell count max response; series mostly up to 46.1 µM
Procedure, shortened: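 Drosophila S3 cells loaded with oleic acid (400 uM, as added) and compounds at several concentrations; lipid droplets imaged by 488-nm laser-scanning cytometry, 500–530 nm intensity and object ratio to cell channel. Percent activity normalized to 20 uM Triacsin C.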
Potency means the concentration at half of the fitted maximal effect.

SMILES | Potency | cell number change [%] | lipid storage change, negative = inhibition
COc1cc(C(=O)N2CCN(C)CC2)cc(OC)c1OC | inactive | -9.94 | 
COc1ccc(C(=O)O)cc1S(=O)(=O)Nc1cccc(C(F)(F)F)c1 | 29.1 µM (active) | -15.9 | 
COc1ccc(OCc2cc(C(=O)N(C)C(C)c3ccon3)no2)c(Cl)c1 (configuration not stated) | inactive | -9.97 | 
Cc1ccc(C)c(NS(=O)(=O)c2ccc(-c3ccc(=O)[nH]n3)o2)c1 | inactive | -3.63 | 
O=c1c2ccccc2nnn1CCN1CCOCC1 | inactive | -18.2 | 
Cc1nn(-c2ccccc2)c2[nH]c(=O)c(CNCCN3CCOCC3)cc12 | 23.1 µM (active) | -6.25 | 
CCOc1cc(/C=N/NC(=O)c2ccncc2)ccc1OC(=O)c1ccccc1 | 12.6 µM (active) | -17.2 | 
COc1cc(C(c2sc3ncnn3c2O)N2CCN(c3ccccc3F)CC2)cc(OC)c1OC (configuration not stated) | inactive | 14.8 | 
CCN(CC)CCCNc1oc(-c2ccc(OC)c(OC)c2)nc1C#N | inactive | 24.5 | 
CCCNc1ncnc2nc[nH]c12 | inactive | 19.1 | 
Cc1nc(C)c(C(=O)OCC(=O)NCc2ccccc2)s1 | 1.16 µM (active) | 2.69 | 
O=S(=O)(Nc1ccc(Br)cc1)c1cccc(NC(=S)NCCN2CCOCC2)c1 | inactive | 13 | 
NC(=NCCc1ccccc1)NS(=O)(=O)c1ccccc1 | inactive | 16.5 | 
CCOC(=O)c1sc(NC(=O)c2ccccc2OCC)nc1C | inactive | 6.73 | 
Cc1cc(=O)n2nc(N3CCCC(C(=O)NCc4ccccc4Br)C3)sc2n1 (configuration not stated) | 1.46 µM (active) | -27.4 | 
O=C(C#Cc1ccccc1)Nc1ccc(F)cc1 | inactive | -2.07 | 
CS(=O)(=O)N1CCN(c2ccc(C(=O)N3CCOCC3)cc2[N+](=O)[O-])CC1 | inactive | 10.2 | 
CC(=O)N1c2ccc(S(=O)(=O)N3CCCC3)cc2CC1C(=O)NCc1ccc(N(C)C)cc1 (configuration not stated) | inactive | 12.7 | 
O=C(NCc1ccc2[nH]c3c(c2c1)CCCC3)c1ccc(S(=O)(=O)N2CCCCC2)cc1 | inactive | -10.5 | 
C=CCn1c(SCC(=O)Nc2nccs2)nnc1-c1cc2cccc(OC)c2o1 | inactive | -25.4 | 
CCc1ccc(NC(=O)C2=CC(c3ccc(OC)cc3)=NS(=O)(=O)N2C)cc1 | 10.3 µM (active) | -11.3 | 

SMILES | Potency | cell number change [%] | lipid storage change, negative = inhibition
Cc1ccnc(Sc2ncccc2[N+](=O)[O-])n1 | 29.1 µM (active) | -11.7 | 
Nc1c(-c2ccc3c(c2)OCCO3)oc2ccccc2c1=O | 1.84 µM (active) | -8.11 | 
CN(C)c1ccc(/C=N/NC(=O)c2nnn(-c3nonc3N)c2CN(C)c2ccccc2)cc1 | inactive | 24.5 | 
Cc1cccc(C)c1OCC1CNC(=O)O1 (configuration not stated) | inactive | 9.47 | 
COc1cn(-c2ccccc2)nc1C(=O)NCc1ccccc1 | inactive | 10.4 | 
CCCCN1C2CCCC1CC(NC(=O)c1cccc(Cl)c1)C2 (configuration not stated) | inactive | -7.62 | 
CC1(C)Cc2c(sc3ncnc(NN)c23)CO1 | inactive | 28.8 | 
Cc1ccn2c(C(=O)NNC(=O)Nc3ccc(Cl)cc3)c(C)nc2c1 | inactive | -7.08 | 
Cc1cc(C(=O)NC2CCCc3c2cnn3-c2cccc(C)c2C)n(C)n1 (configuration not stated) | 0.92 µM (active) | 5.94 | 
CCOc1ccc(-c2ccc(/C=C3/C(=N)N4C=CSC4=NC3=O)o2)c([N+](=O)[O-])c1 | inactive | 4.83 | 
CCN(CC)S(=O)(=O)c1cccc(-c2nnc(SCC(=O)c3cc(C)n(C4CC4)c3C)o2)c1 | inactive | 13.6 | 
CCCCC1CCC(C(=O)N(C)CC(=O)Nc2cccc(OC)c2)CC1 (configuration not stated) | inactive | -0.846 | 
CCOc1ccc(-n2cc(-c3ccccc3)c3c(SC(C)C(=O)OC)ncnc32)cc1 (configuration not stated) | inactive | -20.7 | 
Cc1cccc2cc(COC(=O)C3CCCCC3)c(=O)[nH]c12 | inactive | 10.5 | 
Cc1ccc(NC2OC(CO)C(O)C(O)C2O)cc1 (configuration not stated) | inactive | -12.8 | 
CN(c1ccc(C(=O)N2CCCCCC2)cc1)S(=O)(=O)c1ccccc1 | 5.17 µM (active) | -9.4 | 
Cc1ccc(Cn2ncc(Cl)c(Cl)c2=O)cc1 | inactive | 1.44 | 
Cc1ccccc1OCCC(=O)Nc1ccccc1C(=O)N1CCCCC1 | 5.8 µM (active) | -4.28 | 
CCc1ccc(NS(=O)(=O)c2cccs2)cc1 | inactive |  | 
C=CCN1C(=O)C(CC(=O)NCC)SC1=Nc1ccccc1OC (configuration not stated) | inactive | -0.552 | 
Cc1csc(Sc2ccc([N+](=O)[O-])cc2C(=O)OCC(=O)NC(=O)NC(C)(C)C)n1 | inactive |  | 

SMILES | Potency | cell number change [%] | lipid storage change, negative = inhibition
Cn1ncc(Br)c1C(=O)Nc1ccc(F)cc1F | inactive | 0.403 | 
CC(NC(=O)NCCCC(=O)O)(C(F)(F)F)C(F)(F)F | 29.1 µM (active) | -5.28 | 
CC(C)(C)c1cc(S(=O)(=O)CCc2ccncc2)cc(C(C)(C)C)c1F | inactive | -5.56 | 
COC(=O)c1cn(CC(=O)Nc2ccccc2C)c2ccccc12 | inactive | 8.8 | 
O=C(O)C1CCC(=O)N1Cc1ccccc1Cl (configuration not stated) | inactive | -9.84 | 
O=C(c1ccc(S(=O)(=O)NCc2ccco2)cc1)N1CCN(Cc2ccccc2F)CC1 | inactive | -10.8 | 
O=C(CCS(=O)(=O)c1ccccc1)Nc1nc2cc3c(cc2s1)OCO3 | inactive | -2.46 | 
CCCc1c(O)c2ccccc2[nH]c1=O | inactive | 3.83 | 
COc1nc2ccccc2nc1CCC(=O)O | inactive | -4.36 | 
CC(NC(=O)c1ccccc1)C(=O)NC1=NCCS1 (configuration not stated) | inactive | -3.51 | 
CCCCCOC(=O)CCN1C(=O)/C(=C2\SC(=S)N(CCC(=O)OCCCCC)C2=O)SC1=S | inactive | -3.31 | 
CCn1cc(/C=N/O)c(C)n1 | inactive | 7.41 | 
O=C(COC(=O)c1cc(Cl)ccc1Cl)NCCN1C(=O)CSC1=O | inactive | -6.51 | 
Cc1c(C(N)=O)sc2ncn(CC(=O)N(C)C3CCCCC3)c(=O)c12 | inactive | 7.26 | 
CN(C)S(=O)(=O)c1ccc(NC=C(C#N)C#N)cc1 | inactive | -16.2 | 
c1ccc(-c2cncnc2)cc1 | inactive | -19.5 | 
CCC(c1nnnn1Cc1ccco1)N1CCC(C(N)=O)CC1 (configuration not stated) | 5.8 µM (active) | -7.68 | 
O=C(NCCCn1ccnc1)Nc1ccc(Cl)cc1 | inactive | -5.93 | 
Cn1c(=O)oc2cc(S(=O)(=O)Nc3ccccc3)ccc21 |  | -3.03 | -3.68% [at 9.22 µM] (inactive)
CCOc1ccc(C(C(=O)NC2CCCC2)N(CCCO)C(=O)c2ccc(-c3ccccc3)[nH]2)cc1 (configuration not stated) | inactive | 42.7 | 
